From PubChem BioAssay
NOMO-1 viab – STK33 inhibitor candidate reducing NOMO-1 cell viability; NOMO-1 AML viability, CellTiter-Glo luminescence, 72 h; inhibition, % (no concentration beside the values); 7.5% of 37,000 active; AID 2330; in the data active = inhibition above about 80%; inconclusive = no clear call, values can overlap the other calls
MITF inhib – inhibitors of MITF; 0.28% of 37,000 active; TRPM1 promoter luciferase, luminescence, 24 h; inhibition, % (no concentration beside the values); AID 2240; in the data active = inhibition above about 85%; inconclusive = no clear call, values can overlap the other calls; inactive = below about 68%;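 note: human melanocyte line stably carrying TRPM1 promoter luciferase reporter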
PD-1 reversal – activators reversing PD-1 mediated T-cell inhibition. primary human CD4 T cells, PD-L1 beads, CellTiter-Glo 96 h. AID 2316. activation, % (concentration not given with the values). 29,000 tested, under 10 active; call rule not given here
YB-1 expr inh – YB-1 expression inhibition. AID 434959. 0.37% of 30,000 active. delta delta Cp (YB-1 minus CDIP) (concentration not given with the values). U2OS, qRT-PCR YB-1 vs CDIP delta delta Cp, 16 h; active compounds read high; zero = DMSO, each unit about twofold;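 active = delta delta Cp rounded down to an integer at or above 3, about 3 SD of DMSO wells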;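 note: higher means less YB-1 transcript or more CDIP transcript relative to DMSO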
Shh pathway inh – blocks Sonic Hedgehog signaling; Shh-LIGHT2 Gli-luciferase reporter, 30 h; inhibition, % (test concentration not listed); 2.1% of 22,000 active; AID 2313;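 active = mean inhibition across valid replicates above about 65%, limit read from the data; inconclusive = mean under the limit, yet half or more replicates past it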;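 note: pathway switched on by Shh-conditioned medium diluted 1 in 25 in low serum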
Large screens that a line does not name were inactive. In the library only some 7.4% were active in any assay of this set; here they are far more common.

C[C@H](CO)N1C[C@H](C)[C@H](CN(C)Cc2ccccc2)Oc2ccc(NC(=O)Nc3ccc(C(F)(F)F)cc3)cc2C1=O	NOMO-1 viab 91.3 (no result: Shh pathway inh)
COc1ccc(CN(C)C[C@H]2Oc3ccc(NC(=O)Nc4cccc5ccccc45)cc3C(=O)N([C@H](C)CO)C[C@@H]2C)cc1	none
C[C@@H]1CN([C@@H](C)CO)C(=O)c2cccc(NS(=O)(=O)c3ccc(F)cc3)c2O[C@H]1CN(C)Cc1ccccc1	none (no result: PD-1 reversal)
C[C@H]1CN([C@@H](C)CO)C(=O)c2cc(NC(=O)Nc3ccc(C(F)(F)F)cc3)ccc2O[C@@H]1CN(C)Cc1ccncc1	none
COc1ccc(NC(=O)Nc2cccc3c2O[C@@H](CN(C)Cc2ccc4c(c2)OCO4)[C@@H](C)CN([C@@H](C)CO)C3=O)cc1	none
CC(C)(C)c1ccc(C(O)CCCN2CCC(C(O)(c3ccccc3)c3ccccc3)CC2)cc1 (centres undefined)	NOMO-1 viab 142
C[C@@H]1CN([C@H](C)CO)C(=O)c2cc(NC(=O)C3CCCCC3)ccc2O[C@@H]1CN(C)Cc1ccc(C(F)(F)F)cc1	none
O=S(=O)(CCSc1ccccn1)c1nc2ccccc2s1	NOMO-1 viab 108 (no result: PD-1 reversal, YB-1 expr inh, Shh pathway inh)
CC1(C)C=Cc2c(c3occc3c3oc(-c4ccccc4)cc(=O)c23)O1	NOMO-1 viab 95
CCn1c2c(c3cc(OCc4ccccc4)ccc31)CCCC2=O	Shh pathway inh 76.8
C[C@@H]1CCCCO[C@H](CN(C)Cc2ccc(Cl)c(Cl)c2)[C@@H](C)CN([C@H](C)CO)C(=O)c2cc(NC(=O)Nc3ccc(F)cc3)ccc2O1	NOMO-1 viab 126 (no result: PD-1 reversal, Shh pathway inh)
O=C(N/N=C/c1cccnc1Br)c1ccccn1	none (no result: NOMO-1 viab, MITF inhib, PD-1 reversal, Shh pathway inh)
COc1ccc(S(=O)(=O)N(C)C[C@@H]2Oc3ccc(NC(=O)Nc4ccc(C(F)(F)F)cc4)cc3C(=O)N([C@H](C)CO)C[C@H]2C)cc1	NOMO-1 viab 113
CC(C)NC(=O)N(C)C[C@@H]1OCCCC[C@@H](C)Oc2ccc(N(C)C)cc2C(=O)N([C@H](C)CO)C[C@@H]1C	none
O=c1c(Cc2ccccc2OCc2ccccc2)coc2ccccc12	Shh pathway inh 93
C[C@@H]1CN([C@H](C)CO)C(=O)Cc2cc(NC(=O)Nc3ccc4c(c3)OCO4)ccc2O[C@H]1CN(C)S(=O)(=O)c1ccccc1	none
CCOc1ccccc1NC(=O)COc1cc(N2CCOCC2)c2ccccc2c1Cl	none (no result: YB-1 expr inh, Shh pathway inh)
C[C@H](CO)N1C[C@H](C)[C@H](CN(C)Cc2ccc(C(F)(F)F)cc2)Oc2ccc(NC(=O)Nc3ccc(C(F)(F)F)cc3)cc2C1=O	none (no result: Shh pathway inh)
Cc1ccc(-c2noc(CSc3nnc(C)n3-c3cccc(C)c3)n2)cc1	none (no result: YB-1 expr inh, Shh pathway inh)
C[C@H](CO)N1C[C@H](C)[C@H](CN(C)Cc2ccc(C(F)(F)F)cc2)Oc2c(NC(=O)C3CCCCC3)cccc2C1=O	none (no result: PD-1 reversal)
Cc1ccc(S(=O)(=O)Nc2ccc3c(c2)CC(=O)N([C@@H](C)CO)C[C@H](C)[C@@H](CN(C)Cc2ccc(Cl)c(Cl)c2)O3)cc1	NOMO-1 viab 128.3, Shh pathway inh inconclusive
CCOC(=O)CSc1nc(N)c2c3c(sc2n1)COC(C)(C)C3	NOMO-1 viab 105 (no result: YB-1 expr inh, Shh pathway inh)
COc1ccccc1OCC(=O)Nc1cccc(C(=O)N2CCOCC2)c1	none (no result: PD-1 reversal, YB-1 expr inh, Shh pathway inh)
C=C(C)C(=O)O[C@H]1CC(=C)C2C[C@H](O)[C@](O)(CO)C2[C@H]2OC(=O)C(=C)[C@H]12 (some centres undefined)	NOMO-1 viab 119
O=C(CSc1nc2ccccc2nc1N1CCCC1)NCCc1ccc(Cl)cc1	none
C[C@H](CO)N1C[C@H](C)[C@@H](CN(C)Cc2ccc(C(F)(F)F)cc2)Oc2ccc(NS(=O)(=O)c3ccc(Cl)cc3)cc2C1=O	none
C[C@@H]1CN([C@H](C)CO)C(=O)Cc2cc(NC(=O)Nc3ccc(C(F)(F)F)cc3)ccc2O[C@@H]1CN(C)Cc1ccc2c(c1)OCO2	NOMO-1 viab 115
COc1ccc(CN(C)C[C@H]2Oc3ccc(NC(=O)CCCCCC(=O)Nc4ccccc4N)cc3CC(=O)N([C@@H](C)CO)C[C@@H]2C)cc1	none (no result: Shh pathway inh)
C[C@@H]1CN([C@@H](C)CO)C(=O)c2cc(NC(=O)Nc3ccc(C(F)(F)F)cc3)ccc2O[C@H]1CN(C)Cc1ccccc1	NOMO-1 viab 96.2
Cc1oc2c(c1C(=O)NCc1ccccc1)C(=O)c1ccccc1C2=O	NOMO-1 viab 140, Shh pathway inh 93
COc1cc2c(cc1-c1coc3cc(O[C@@H]4O[C@H](CO)[C@@H](O)[C@H](O)[C@H]4O)ccc3c1=O)OCO2	none
COC(=O)[C@@H]1[C@H]2C[C@H]3c4[nH]c5ccccc5c4CCN3C[C@@H]2CC[C@@H]1O	none
CS(=O)(=O)N(CC(=O)Nc1ccc(I)cc1)c1ccc(Cl)c(Cl)c1	NOMO-1 viab 90, MITF inhib inconclusive (no result: YB-1 expr inh, Shh pathway inh)
COc1ccc(OC)c(NS(=O)(=O)c2cc(OC)ccc2OC)c1	none (no result: YB-1 expr inh, Shh pathway inh)
O=C(Nc1ccccc1)Nc1ccc2nnsc2c1	NOMO-1 viab 83
Cc1ccc(-c2nnc(SCC(=O)Nc3ccccc3Cl)n2C)c(Cl)c1	none (no result: YB-1 expr inh, Shh pathway inh)
COc1cc([C@@H]2c3cc4c(cc3[C@H](O)[C@H]3COC(=O)[C@H]23)OCO4)cc(OC)c1OC	NOMO-1 viab 113, Shh pathway inh 91 (no result: PD-1 reversal)
C[C@@H]1CN([C@@H](C)CO)C(=O)Cc2cc(NS(C)(=O)=O)ccc2O[C@@H]1CN(C)Cc1ccc(Cl)c(Cl)c1	none
Oc1c(C(Nc2ccccn2)c2cccc(OC3CCCC3)c2)ccc2cccnc12 (centres undefined)	NOMO-1 viab 114 (no result: YB-1 expr inh, Shh pathway inh)
CC1CCC(C(C)C)C(NC(=S)Nc2cccc(F)c2)C1 (centres undefined)	NOMO-1 viab 122, Shh pathway inh 102
Cc1ccc(NC(=O)CN(c2ccc(Cl)c(C(F)(F)F)c2)S(C)(=O)=O)cc1	NOMO-1 viab 91 (no result: YB-1 expr inh, Shh pathway inh)
C[C@H](CO)N1C[C@H](C)[C@H](CN(C)Cc2ccc(C(=O)Nc3ccccc3N)cc2)Oc2ccc(NS(=O)(=O)c3ccc(Cl)cc3)cc2CC1=O	NOMO-1 viab 141.5 (no result: Shh pathway inh)
FC(F)(F)c1nc2ccc(Cl)cc2[nH]1	NOMO-1 viab 120.6
COc1ccc(S(=O)(=O)Nc2ccc3c(c2)C(=O)N([C@H](C)CO)C[C@@H](C)[C@H](CN(C)Cc2ccc(C(=O)Nc4ccccc4N)cc2)O3)cc1	none (no result: Shh pathway inh)
COC(=O)c1cc(OC)c(OC)cc1NC(=O)COc1ccc2ccccc2c1Br	none (no result: YB-1 expr inh, Shh pathway inh)
Cc1ccc(S(=O)(=O)N(C)C[C@@H]2Oc3ccc(NC(=O)Nc4ccc5c(c4)OCO5)cc3CC(=O)N([C@@H](C)CO)C[C@@H]2C)cc1	NOMO-1 viab 108 (no result: PD-1 reversal)
C=C1C(=O)O[C@H]2CC(C)C3CC[C@@]4(C)O[C@@]34CC12 (some centres undefined)	none (no result: NOMO-1 viab, MITF inhib, PD-1 reversal)
Cc1ccc(S(=O)(=O)Nc2ccc3c(c2)CC(=O)N([C@H](C)CO)C[C@H](C)[C@H](CN(C)Cc2ccc(Cl)c(Cl)c2)O3)cc1	NOMO-1 viab 99.8 (no result: PD-1 reversal, Shh pathway inh)
